Measured values from the supplement of paper PMC10849652.
Of roughly 8,800 targets only a part is listed; those with a hit were picked by preference. About 0.5% of all pairs of compound and target were hits.

What was measured:
Assay in all cases: log2 fold change, soluble protein after heating vs DMSO (PISA); higher = thermal stabilisation; K562 lysate, 10 uM; active = over 0.2 and 3.5 SD of the protein, either way, in both replicates (recomputed)
nilotinib = compound: Cc1cn(-c2cc(NC(=O)c3ccc(C)c(Nc4nccc(-c5cccnc5)n4)c3)cc(C(F)(F)F)c2)cn1 [nilotinib]
Outline: (§1)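 Pellets of K562 cells were dounce-homogenised in PBS pH 7.4 with 1 mM MgCl2, and the crude extract was held at 1 mg/mL protein for a 30 min treatment with 10 μM compound. Aliquots were heated for 3 min over 48°C-58°C and pooled before NP-40 was added to 0.5% at 4°C. The supernatant from 21,000xg for 90 min was quantified by TMTpro 16plex LC-MS/MS with channel sums equalised. Values are reported from duplicates as log-two fold change in thermal stability relative to solvent controls.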

[1] = compound: Cc1nc(Nc2n[nH]c3c2CN(C(=O)N[C@H](CN(C)C)c2ccccc2)C3(C)C)c2sccc2n1
Outline: as §1

dasatinib = compound: Cc1nc(Nc2ncc(C(=O)Nc3c(C)cccc3Cl)s2)cc(N2CCN(CCO)CC2)n1 [dasatinib]
Outline: as §1

[2] = compound: Cc1ncc(-c2ccnc(Nc3ccc(S(C)(=O)=O)cc3)n2)n1C(C)C
Outline: as §1

[3] = compound: Cn1cc(-c2ccc3c(c2)CCN3C(=O)Cc2cccc(C(F)(F)F)c2)c2c(N)ncnc21
Outline: as §1

quisinostat = compound: Cn1cc(CNCC2CCN(c3ncc(C(=O)NO)cn3)CC2)c2ccccc21 [quisinostat]
Outline: as §1

tipifarnib = compound: Cn1cncc1[C@@](N)(c1ccc(Cl)cc1)c1ccc2c(c1)c(-c1cccc(Cl)c1)cc(=O)n2C [tipifarnib]
Outline: as §1

[4] = compound: NC(=O)Nc1cc(-c2cccc(F)c2)sc1C(=O)N[C@H]1CCCNC1
Outline: as §1

[5] = compound: NC(=O)c1cnc(N[C@@H]2CCCC[C@@H]2N)nc1Nc1cccc(-n2nccn2)c1
Outline: as §1

[6] = compound: NC1(c2ccc(-c3nc4ccn5c(=O)[nH]nc5c4cc3-c3ccccc3)cc2)CCC1
Outline: as §1

[7] = compound: NCC(=O)Nc1ccc(-n2nc(C(F)(F)F)cc2-c2ccc3c(ccc4ccccc43)c2)cc1
Outline: as §1

vorinostat = compound: O=C(CCCCCCC(=O)Nc1ccccc1)NO [vorinostat]
Outline: as §1

silmitasertib = compound: O=C(O)c1ccc2c(c1)nc(Nc1cccc(Cl)c1)c1ccncc12 [silmitasertib]
Outline: as §1

[8] = compound: O=C1NC(=O)C(c2cnc3ccccn23)=C1c1cn2c3c(cc(F)cc13)CN(C(=O)N1CCCCC1)CC2
Outline: as §1

entospletinib = compound: c1cn2cc(-c3ccc4cn[nH]c4c3)nc(Nc3ccc(N4CCOCC4)cc3)c2n1 [entospletinib]
Outline: as §1

Measured: log2 fold change

STAT2 (UniProt P52630)
inactive: nilotinib -0.017 | [1] 0.006 | dasatinib -0.024 | [2] -0.086 | [3] 0.025 | quisinostat -0.117 | tipifarnib -0.024 | [4] 0.054 | [5] 0.016 | [6] -0.016 | [7] -0.018 | silmitasertib 0.063 | [8] -0.017 | entospletinib 0.011
active: vorinostat -0.254

SYK (UniProt P43405)
inactive: nilotinib 0.02 | [1] -0.031 | dasatinib -0.067 | [2] 0 | [3] 0.01 | quisinostat -0.077 | tipifarnib -0.002 | [4] -0.095 | [6] -0.064 | [7] 0.135 | vorinostat -0.138 | silmitasertib 0.053 | [8] 0.016 | entospletinib -0.079

SURF2 (UniProt Q15527)
inactive: nilotinib -0.192 | [1] -0.052 | dasatinib -0.045 | [2] 0.195 | [3] -0.031 | quisinostat -0.054 | tipifarnib 0.066 | [4] -0.036 | [5] 0.014 | [7] -0.01 | [8] 0.04 | entospletinib 0.049

SIX5 (UniProt Q8N196)
inactive: nilotinib 0.06 | [1] -0.05 | dasatinib 0.02 | [2] 0.074 | [3] -0.064 | quisinostat -0.141 | tipifarnib 0.02 | [4] 0.08 | [5] 0.092 | [6] -0.025 | vorinostat 0.162 | silmitasertib -0.011 | [8] -0.097

SRPK1 (UniProt Q96SB4)
inactive: nilotinib -0.002 | [1] 0.069 | dasatinib -0.01 | [2] -0.03 | [3] 0.017 | quisinostat -0.108 | tipifarnib -0.03 | [5] -0.021 | [6] -0.069 | [7] -0.043 | vorinostat -0.172 | silmitasertib 0.119 | [8] 0 | entospletinib 0.012
active: [4] 0.283

SLC29A2 (UniProt Q14542)
Chain of UniProt Q14542 (Q14542 whole entry, looked up): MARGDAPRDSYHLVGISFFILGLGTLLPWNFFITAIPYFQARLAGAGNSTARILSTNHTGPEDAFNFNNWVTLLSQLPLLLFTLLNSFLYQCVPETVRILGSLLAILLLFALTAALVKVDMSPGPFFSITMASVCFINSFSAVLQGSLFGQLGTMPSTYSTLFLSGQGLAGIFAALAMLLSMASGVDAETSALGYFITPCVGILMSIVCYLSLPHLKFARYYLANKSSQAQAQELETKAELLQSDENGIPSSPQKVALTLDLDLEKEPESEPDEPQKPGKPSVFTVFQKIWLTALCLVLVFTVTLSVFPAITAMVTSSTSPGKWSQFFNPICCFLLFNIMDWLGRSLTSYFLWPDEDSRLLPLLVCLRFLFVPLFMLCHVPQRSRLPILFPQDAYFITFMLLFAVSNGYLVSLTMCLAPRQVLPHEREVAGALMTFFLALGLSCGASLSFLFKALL
inactive: nilotinib 0.083 | [1] 0.095 | dasatinib 0.029 | [2] 0.058 | [3] 0.037 | quisinostat -0.242 | tipifarnib 0.048 | [4] 0.088 | [5] -0.037 | [6] -0.021 | [7] -0.045 | vorinostat 0.139 | silmitasertib 0.117 | [8] 0.031 | entospletinib -0.06

SMAD2 (UniProt Q15796)
inactive: nilotinib 0.025 | [1] 0.116 | dasatinib 0.006 | [2] -0.059 | [3] 0.011 | quisinostat -0.012 | tipifarnib 0.055 | [4] 0.038 | [5] -0.015 | [6] 0.042 | [7] -0.025 | silmitasertib -0.051 | [8] 0.008 | entospletinib -0.049
active: vorinostat -0.752

TAOK2 (UniProt Q9UL54)
Chain of UniProt Q9UL54 (Q9UL54 whole entry, looked up): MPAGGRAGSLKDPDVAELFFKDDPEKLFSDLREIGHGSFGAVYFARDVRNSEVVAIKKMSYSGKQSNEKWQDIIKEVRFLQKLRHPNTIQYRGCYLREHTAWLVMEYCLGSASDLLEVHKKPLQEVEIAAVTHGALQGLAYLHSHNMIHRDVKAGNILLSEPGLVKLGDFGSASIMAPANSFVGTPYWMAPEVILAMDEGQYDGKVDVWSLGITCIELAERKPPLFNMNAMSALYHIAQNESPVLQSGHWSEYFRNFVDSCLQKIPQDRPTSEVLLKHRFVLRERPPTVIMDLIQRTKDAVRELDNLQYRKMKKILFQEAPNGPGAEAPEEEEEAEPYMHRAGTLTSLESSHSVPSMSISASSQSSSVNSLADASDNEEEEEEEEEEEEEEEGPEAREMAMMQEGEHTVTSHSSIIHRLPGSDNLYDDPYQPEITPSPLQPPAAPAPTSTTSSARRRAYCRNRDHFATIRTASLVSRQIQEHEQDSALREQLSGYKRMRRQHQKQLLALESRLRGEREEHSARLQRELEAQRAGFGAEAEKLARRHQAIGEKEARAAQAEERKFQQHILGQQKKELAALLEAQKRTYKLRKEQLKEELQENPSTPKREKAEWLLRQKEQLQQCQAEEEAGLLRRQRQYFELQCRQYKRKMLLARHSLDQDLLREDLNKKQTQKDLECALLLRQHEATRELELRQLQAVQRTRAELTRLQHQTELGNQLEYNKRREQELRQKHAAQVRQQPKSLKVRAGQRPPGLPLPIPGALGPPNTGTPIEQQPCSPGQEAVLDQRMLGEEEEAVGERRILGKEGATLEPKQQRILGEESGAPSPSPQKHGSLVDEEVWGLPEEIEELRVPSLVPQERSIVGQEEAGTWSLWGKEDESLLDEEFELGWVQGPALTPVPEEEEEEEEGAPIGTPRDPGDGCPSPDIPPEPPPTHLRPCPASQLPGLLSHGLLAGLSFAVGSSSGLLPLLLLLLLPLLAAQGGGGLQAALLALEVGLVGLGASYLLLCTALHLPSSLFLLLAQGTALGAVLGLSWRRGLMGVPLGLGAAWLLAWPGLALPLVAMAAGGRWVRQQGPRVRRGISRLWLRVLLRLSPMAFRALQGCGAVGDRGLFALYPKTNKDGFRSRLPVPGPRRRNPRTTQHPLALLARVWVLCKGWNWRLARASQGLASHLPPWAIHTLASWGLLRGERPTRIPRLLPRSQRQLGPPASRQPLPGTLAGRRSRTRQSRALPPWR
inactive: nilotinib 0.033 | [1] -0.069 | dasatinib -0.231 | [2] 0.012 | [3] 0.052 | tipifarnib 0.033 | [4] 0.022 | [5] -0.008 | [7] 0.015 | [8] -0.051 | entospletinib 0.01
active: quisinostat -0.516

TARBP2 (UniProt Q15633)
active: vorinostat -0.519
inactive: nilotinib 0.003 | [1] 0.019 | dasatinib -0.038 | [2] 0.005 | [3] -0.056 | quisinostat -0.106 | tipifarnib -0.067 | [4] 0.065 | [5] -0.029 | [6] 0.056 | [7] -0.017 | silmitasertib 0.024 | [8] -0.03 | entospletinib -0.002

TAF6L (UniProt Q9Y6J9)
Chain of UniProt Q9Y6J9 (Q9Y6J9 whole entry, looked up): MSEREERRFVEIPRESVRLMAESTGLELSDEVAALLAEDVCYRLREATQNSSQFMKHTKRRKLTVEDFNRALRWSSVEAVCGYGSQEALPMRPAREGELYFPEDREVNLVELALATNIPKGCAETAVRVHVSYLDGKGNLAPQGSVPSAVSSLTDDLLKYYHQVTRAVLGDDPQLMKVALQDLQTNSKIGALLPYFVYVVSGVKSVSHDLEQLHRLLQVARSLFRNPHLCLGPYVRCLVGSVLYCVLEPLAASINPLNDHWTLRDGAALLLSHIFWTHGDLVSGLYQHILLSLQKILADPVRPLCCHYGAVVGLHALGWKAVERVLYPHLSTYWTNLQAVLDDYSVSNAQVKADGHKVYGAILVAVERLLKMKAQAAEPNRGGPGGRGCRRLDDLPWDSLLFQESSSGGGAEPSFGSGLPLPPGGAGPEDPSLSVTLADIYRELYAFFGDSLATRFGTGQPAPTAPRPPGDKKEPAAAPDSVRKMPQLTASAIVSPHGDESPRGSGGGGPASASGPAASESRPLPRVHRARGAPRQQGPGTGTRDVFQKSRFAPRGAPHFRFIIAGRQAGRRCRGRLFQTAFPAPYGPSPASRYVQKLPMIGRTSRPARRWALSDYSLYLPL
inactive: nilotinib -0.023 | [1] 0.012 | dasatinib -0.118 | [2] 0.021 | [3] 0.056 | quisinostat 0.018 | tipifarnib -0.032 | [4] 0.094 | [5] 0.028 | [6] 0.034 | [7] -0.022 | vorinostat -0.086 | silmitasertib 0.013 | [8] -0.033 | entospletinib -0.08

SPAG1 (UniProt Q07617)
inactive: quisinostat -0.037 | [4] 0.007 | [5] 0.164 | [7] 0.227 | [8] -0.061

TARDBP (UniProt K7EN94)
inactive: [7] 0.1 | entospletinib -0.166

STK3 isoform 2 (UniProt Q13188)
inactive: nilotinib 0.015 | [1] 0.274 | dasatinib 0.132 | [2] 0.179 | [3] 0.276 | quisinostat -0.077 | tipifarnib -0.014 | [5] 0.108 | [6] -0.01 | [7] 0.034 | vorinostat -0.05 | silmitasertib 0.022 | [8] 0.025 | entospletinib -0.003

SLC30A6 isoform 2 (UniProt Q6NXT4)
inactive: nilotinib -0.029 | [1] 0.118 | [2] -0.067 | quisinostat -0.048 | tipifarnib -0.071 | [4] 0.093 | [5] 0.012 | [6] -0.096 | [7] 0.014 | vorinostat 0.11 | silmitasertib 0.01 | [8] 0.001 | entospletinib 0.064

SMIM1 (UniProt B2RUZ4)
Chain of UniProt B2RUZ4 (B2RUZ4 whole entry, looked up): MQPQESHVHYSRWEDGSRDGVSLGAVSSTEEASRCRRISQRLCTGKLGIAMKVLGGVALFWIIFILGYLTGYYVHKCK
active: [6] -0.418
inactive: nilotinib 0.056 | [1] 0.05 | [2] 0.195 | quisinostat 0.168 | tipifarnib 0.039 | [4] -0.055 | [5] -0.188 | vorinostat 0.177 | silmitasertib -0.076 | [8] 0.12 | entospletinib 0.042

SPPL2A (UniProt Q8TCT8)
Chain of UniProt Q8TCT8 (Q8TCT8 whole entry, looked up): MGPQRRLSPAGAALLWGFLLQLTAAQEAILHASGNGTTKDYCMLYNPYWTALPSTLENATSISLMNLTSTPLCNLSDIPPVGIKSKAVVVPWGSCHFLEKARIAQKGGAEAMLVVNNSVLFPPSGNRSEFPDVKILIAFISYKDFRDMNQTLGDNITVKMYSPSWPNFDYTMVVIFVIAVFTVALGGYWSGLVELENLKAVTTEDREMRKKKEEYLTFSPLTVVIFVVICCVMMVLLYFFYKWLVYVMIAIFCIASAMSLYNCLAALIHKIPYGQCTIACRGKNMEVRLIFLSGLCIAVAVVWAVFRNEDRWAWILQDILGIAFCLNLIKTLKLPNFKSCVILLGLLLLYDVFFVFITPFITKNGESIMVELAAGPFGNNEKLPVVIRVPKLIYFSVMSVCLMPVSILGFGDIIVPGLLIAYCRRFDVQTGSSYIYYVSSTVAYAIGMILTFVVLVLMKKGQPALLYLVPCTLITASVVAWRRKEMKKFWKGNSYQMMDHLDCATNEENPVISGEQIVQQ
inactive: quisinostat -0.21 | [4] 0.046 | [5] 0 | [6] -0.072 | [7] 0.407 | vorinostat -0.106 | silmitasertib -0.069 | [8] 0.047 | entospletinib 0.141

SPA17 (UniProt Q15506)
inactive: dasatinib -0.065 | [3] -0.041 | quisinostat 0.003 | [4] -0.015 | [5] 0.042 | [7] 0.049 | [8] 0.022 | entospletinib -0.025

SOX5 (UniProt P35711)
inactive: dasatinib -0.035 | [3] -0.095 | quisinostat 0.027 | [4] -0.03 | [5] -0.186 | [6] -0.004 | [7] -0.036 | vorinostat -0.014 | silmitasertib 0.099 | [8] -0.027 | entospletinib -0.083

SIN3B (UniProt O75182)
Chain of UniProt O75182 (O75182 whole entry, looked up): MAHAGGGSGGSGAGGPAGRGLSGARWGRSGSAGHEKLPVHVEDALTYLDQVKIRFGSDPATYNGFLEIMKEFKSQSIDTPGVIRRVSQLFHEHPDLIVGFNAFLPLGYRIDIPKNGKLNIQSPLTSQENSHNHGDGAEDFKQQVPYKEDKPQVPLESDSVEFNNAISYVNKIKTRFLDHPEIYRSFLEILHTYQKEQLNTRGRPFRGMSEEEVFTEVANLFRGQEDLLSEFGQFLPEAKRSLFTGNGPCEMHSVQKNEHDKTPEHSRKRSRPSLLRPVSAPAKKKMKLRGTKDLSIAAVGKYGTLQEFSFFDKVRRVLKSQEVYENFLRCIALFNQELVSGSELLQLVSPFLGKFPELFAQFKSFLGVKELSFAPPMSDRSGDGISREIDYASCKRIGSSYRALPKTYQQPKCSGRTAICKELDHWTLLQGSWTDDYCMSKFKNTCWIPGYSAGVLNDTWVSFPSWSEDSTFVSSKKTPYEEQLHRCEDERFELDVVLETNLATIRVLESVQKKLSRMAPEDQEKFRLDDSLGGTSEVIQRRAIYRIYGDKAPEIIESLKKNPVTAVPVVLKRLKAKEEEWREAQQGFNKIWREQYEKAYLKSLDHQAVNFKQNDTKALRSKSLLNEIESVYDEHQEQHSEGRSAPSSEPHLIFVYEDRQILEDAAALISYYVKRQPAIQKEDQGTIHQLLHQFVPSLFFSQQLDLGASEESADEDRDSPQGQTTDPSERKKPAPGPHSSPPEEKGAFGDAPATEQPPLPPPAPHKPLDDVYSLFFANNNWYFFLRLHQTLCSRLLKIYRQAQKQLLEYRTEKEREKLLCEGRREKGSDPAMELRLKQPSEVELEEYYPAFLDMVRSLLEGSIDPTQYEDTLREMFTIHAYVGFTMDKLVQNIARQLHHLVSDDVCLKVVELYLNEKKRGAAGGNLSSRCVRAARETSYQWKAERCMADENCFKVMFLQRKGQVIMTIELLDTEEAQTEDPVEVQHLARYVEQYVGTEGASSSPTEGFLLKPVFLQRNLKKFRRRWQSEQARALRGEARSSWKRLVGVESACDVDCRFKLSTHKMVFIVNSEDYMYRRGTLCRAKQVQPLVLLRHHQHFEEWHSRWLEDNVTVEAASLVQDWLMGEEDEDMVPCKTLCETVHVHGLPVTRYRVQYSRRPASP
inactive: [1] -0.15 | [2] 0.839 | quisinostat -0.079 | tipifarnib 0.086 | [4] 0.077 | [7] 0.195 | [8] 0.559 | entospletinib -0.089
active: nilotinib 1.42

SNIP1 (UniProt Q8TAD8)
inactive: nilotinib -0.1 | [1] 0.037 | [2] -0.078 | tipifarnib -0.149

SMPD2 (UniProt O60906)
Chain of UniProt O60906 (O60906 whole entry, looked up): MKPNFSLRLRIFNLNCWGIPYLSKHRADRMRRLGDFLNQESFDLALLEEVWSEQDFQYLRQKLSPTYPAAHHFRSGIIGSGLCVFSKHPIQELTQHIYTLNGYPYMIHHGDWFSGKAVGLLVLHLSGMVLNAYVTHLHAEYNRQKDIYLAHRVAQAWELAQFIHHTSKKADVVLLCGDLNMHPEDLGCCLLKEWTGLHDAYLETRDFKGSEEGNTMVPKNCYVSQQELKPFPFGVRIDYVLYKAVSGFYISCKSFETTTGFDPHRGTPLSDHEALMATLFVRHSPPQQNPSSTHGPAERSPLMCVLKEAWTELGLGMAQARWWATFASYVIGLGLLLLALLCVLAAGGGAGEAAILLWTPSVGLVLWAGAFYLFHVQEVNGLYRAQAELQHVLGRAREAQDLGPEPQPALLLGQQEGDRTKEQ
inactive: dasatinib -0.169 | [3] -0.102 | [5] 0.029 | [6] 0.069 | vorinostat 0.261 | entospletinib 0.058
active: silmitasertib -1.47

TAOK2 isoform 2 (UniProt Q9UL54)
inactive: nilotinib 0.109 | [1] 0.013 | [2] -0.01 | tipifarnib 0.031

SSX5 isoform 2 (UniProt O60225)
Chain of UniProt O60225 (O60225 whole entry, looked up): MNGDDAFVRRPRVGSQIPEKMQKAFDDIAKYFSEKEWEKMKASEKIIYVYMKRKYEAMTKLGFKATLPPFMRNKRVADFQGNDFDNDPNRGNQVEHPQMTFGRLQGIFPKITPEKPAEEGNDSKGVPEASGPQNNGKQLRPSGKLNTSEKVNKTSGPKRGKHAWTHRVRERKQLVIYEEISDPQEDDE
inactive: nilotinib 0.008 | [1] -0.018 | [2] 0.064 | tipifarnib 0.061 | [5] 0.026 | [6] 0.15 | [7] -0.111 | vorinostat -0.059 | silmitasertib 0.091 | entospletinib -0.035

SHB (UniProt Q15464)
inactive: dasatinib 0.05 | [3] 0.004 | quisinostat 0.072 | [4] -0.026 | [5] -0.02 | [6] -0.01 | silmitasertib 0.117 | [8] 0.044
active: vorinostat -0.356

SNAP23 isoform 2 (UniProt O00161)
Chain of UniProt O00161 (O00161 whole entry, looked up): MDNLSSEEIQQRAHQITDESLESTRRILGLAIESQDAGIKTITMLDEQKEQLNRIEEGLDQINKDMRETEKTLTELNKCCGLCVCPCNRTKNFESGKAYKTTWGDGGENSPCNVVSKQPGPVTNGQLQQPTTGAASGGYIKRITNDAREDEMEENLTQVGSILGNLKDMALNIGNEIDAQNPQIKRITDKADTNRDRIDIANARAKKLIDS
active: vorinostat -0.85
inactive: nilotinib 0.011 | [1] -0.041 | [2] -0.054 | tipifarnib -0.016 | [5] 0.046 | [6] -0.116 | [7] 0.146 | silmitasertib -0.028 | entospletinib -0.329

SLC41A1 (UniProt Q8IVJ1)
inactive: nilotinib -0.009 | [1] 0.012 | [2] 0.07 | quisinostat 0.23 | tipifarnib -0.02 | [4] -0.003 | [5] 0.014 | [6] 0.055 | vorinostat 0.06 | silmitasertib -0.063 | entospletinib 0.007
active: [8] -0.37
